# Screening data deposited in PubChem BioAssay by National Center for Advancing Translational Sciences (NCATS).
# HCMV inh: blocks human cytomegalovirus replication. HFF cells, HCMV-luciferase reporter, 72 h; active compounds read low. activity change, negative = inhibition, % at 57.5 µM. actives 4.5% (n = 410,000). AID 1259415; in the data active = activity change below about -60%; inconclusive = no clear call, values can overlap the other calls; inactive = above about -39%
#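 Compounds were evaluated in HFFs infected with an HCMV luciferase reporter virus (MOI 1 PFU/cell). Luciferase in lysates collected 72 h post infection served as the replication measure.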
# HCV inhibitor: blocks hepatitis C virus | Huh7.5.1 HCVcc-Cre infection, luciferase reporter, 44 h | Potency, µM (doses to about 41.8 µM), without a hit: top-dose activity change, negative = inhibition, actives largely listed as inhibitors | actives 3.4% (n = 340,000) | AID 651820; active = well fitted inhibition curve with a large enough effect; inconclusive = small, poorly fitted or top-dose-only effect, or another doubt; inactive = no such curve, though single readings can be large or run the other way; also: potency is read from the fitted curve at half-maximal effect
#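 Infectious HCVcc-Cre (~0.5 moi) was added to cells just after compound, with cells seeded 4 h earlier at 1,000 per well. Luciferase activity after 44 h culture reported infection; substrate was incubated 15 min at room temperature before reading.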
# VACV Venus inh: vaccinia inhibition (Venus reporter). Vaccinia virus Venus reporter expression, fluorescence. Potency, µM (series often up to 36.5 µM), for inactives: at the highest dose activity change, negative = inhibition, usual class: inhibitors. actives 0.46% (n = 330,000). AID 720580; calls by dose curve; tested in A549 cells; also: potency is read from the fitted curve at half-maximal effect; nearly all actives have a fitted effect of over 30% in size
# VACV mCherry inh: vaccinia inhibition (mCherry reporter) | Potency, µM (titrated, usually from 36.5 µM), inactives show top-dose activity change, negative = inhibition, hits mostly inhibitors | actives 0.63% (n = 310,000) | Vaccinia virus mCherry reporter infection, fluorescence; calls by dose curve; tested in A549 cells; also: potency is read from the fitted curve at half-maximal effect; nearly all actives have a fitted effect of over 35% in size
# FMDV inh: antivirals against foot and mouth disease virus | FMDV antiviral cell-based qHTS | Potency, µM (highest dose often 57.9 µM), inactives show at the highest dose activity change, negative = inhibition, actives largely listed as inhibitors | actives 1.2% (n = 410,000); calls by dose curve; tested in HEK293T cells; also: read-out not given here; potency is read from the fitted curve at half-maximal effect; nearly all actives have a fitted effect of over 45% in size
# Starred values were filed as active, the others as inactive; i = inactive; ? = inconclusive; . = no result given; ! = not confirmed by another sample. Sampled rows, rich in hits. Any-hit rate of the full collection: about 7.3%. % is scaled to controls: 0 for no effect and ±100 for the full control effect.
SMILES,HCMV inh,HCV inhibitor,VACV Venus inh,VACV mCherry inh,FMDV inh
CCOC(CNc1ncnc2sc(-c3ccccc3)cc12)OCC,-71.5*,?,.,.,-21.5%
O=C(NCCCO)C(=O)NCC(c1ccc2c(c1)OCO2)N1CCOCC1 (stereo unspecified),116.7,.,-4.9%,-7.3%,3.3%
COc1ccc(-c2noc(-c3ccc(N4CCN(C)CC4)c([N+](=O)[O-])c3)n2)cc1OC,-105.1*,.,-27.9%,-16.7%,30.8%
CCCCN1CC(COCc2ccccc2)Oc2cccc(OCCN3C(=O)[C@@H]4[C@H](C3=O)C3C=C[C@H]4C3)c2S1(=O)=O (stereo partly specified),-33.6,10µM*,-28.0%,-5.6%,-24.8%
NS(=O)(=O)c1ccc(NC(=O)/C=C/c2cccc(Cl)c2)cc1,-13.1,11.2µM*,.,.,-5.5%
Cc1cccc(C)c1-n1nnnc1C(c1cccc2ccccc12)N1CCC(n2c(=O)[nH]c3ccccc32)CC1 (stereo unspecified),4.9,.,-24.0%,-7.8%,-17.1%
Nc1nc(-c2ccccn2)nc(N)c1Cc1ccccc1F,-102.0*,?,-11.7%,-16.4%,7.1%
COc1ccc(C(=O)c2c3ccccc3[n+]([O-])n2CCCN)cc1,-95.5*!,12.3%,-5.9%,-12.2%,-2.6%
Cc1cccc(NC(=O)COc2ccccc2C(=O)Nc2ccccc2)c1,.,.,-12.4%,i,.
CN(C)S(=O)(=O)c1cccc(CSCc2cccc(S(=O)(=O)N(C)C)c2)c1,-92.0*,2.24µM*,-8.2%,-3.5%,?
COc1ccc(NS(=O)(=O)c2cc(NC(=O)c3ccc(=O)[nH]c3)ccc2C)cc1,66.0,-21.0%,.,.,71.0%
Cc1cccc(-n2c(SCC(=O)Nc3ccccc3Cl)nc3n[nH]c(C)c3c2=N)c1,-61.6*,.,-25.7%,-21.4%,?
Cc1oc2c(c(=O)c1C)C(=O)CC(c1ccccc1)C2 (stereo unspecified),0.8,4.6%,-13.1%,.,-28.1%
CCOC(=O)[C@]12Cc3cc(N(C)C)ccc3[C@H]1N(Cc1ccccc1)C(=O)c1ccccc12,-26.1,11.2µM*,-26.6%,-27.4%,0.0%
Cc1ccc(Cl)cc1N1C(=O)N(Cc2ccc(C#N)cc2)c2ccccc2S1(=O)=O,-18.5,.,-5.0%,6.3%,0.0%
CC1CCc2nc(N)c(C#N)c(-c3cccnc3)c2C1 (stereo unspecified),-66.1*,?,-7.6%,i,?
COc1cc(C(=O)NN=Cc2ccc(N(C)C)cc2)cc(OC)c1OC,-66.3*,.,?,-18.4%,2.5%
O=C(CCn1cnc2onc(-c3ccc(F)cc3)c2c1=O)Nc1ccc(F)c(Cl)c1,-67.3*,.,-25.2%,-26.7%,-29.6%
CC(C)(C)c1ccc(-c2n[nH]c(=S)n2Cc2ccccc2)cc1,-6.5,7.0%,-16.1%,-10.3%,-25.5%
CSc1nc2nccc(/C=C\c3ccccc3)n2n1,-106.0*,?,.,.,?
Cc1ccc(/C=N/NC(=O)c2c(-c3ccccc3)noc2C)o1,?,0.4%,-3.2%,-12.5%,-13.2%
COc1ccccc1C(=O)Nc1ccc(-c2cc(C(F)(F)F)nn2-c2ccccc2)cc1,-60.9*,.,-27.9%,?,?
O=S1(=O)N[C@@H](Cc2ccccc2)COc2cccc(N3CCCCC3)c21,5.3,.,.,.,.
COc1ccc(NC(=O)c2ccc(CNS(=O)(=O)c3ccc4c(c3)C(C)(C)C(=O)N4C)cc2)cc1,58.8,.,-1.3%,-8.9%,-13.1%
CCN(CC)CCOC(=O)c1ccc(NC(=O)c2nn(C)c3c2COc2ccccc2-3)cc1,-86.7*,.,?,?,13.1%
SMILES,HCMV inh,HCV inhibitor,VACV Venus inh,VACV mCherry inh,FMDV inh
CCc1c(C)sc2c1CCN(Cc1cccc(OC)c1)C2c1ccccc1 (stereo unspecified),-85.6*,.,-5.2%,-26.3%,-10.5%
CC(C)CNc1nc2c(c(=O)n(C)c(=O)n2C)n1Cc1cccc(Br)c1,-9.0,7.9%,-20.7%,.,?
COc1ccc(-c2c(C)sc(NC(=O)c3ccnn3C)c2C#N)cc1,-88.6*,?,-20.7%,?,?
Cc1ccc(C(=O)Nc2nc(-c3ccccn3)cs2)s1,-99.6*,?,.,.,-12.7%
COc1ccc(C2/C(=C(/O)c3ccc(F)cc3)C(=O)C(=O)N2CCCN(C)C)cc1 (stereo unspecified),-82.6*,-15.8%,-3.3%,-2.7%,-7.4%
COCC(=O)OC1CCn2c1nc1c2C(=O)C(C)=C(NC(C)=O)C1=O (stereo unspecified),-79.2*,14.1µM*,?,?,10µM*
CCOC(=O)[C@@H]1CSCCS(=O)(=O)N1C(=O)[C@H](CCSC)NC(=O)OC(C)(C)C,8.3,.,.,.,.
Clc1ccc2c(N3CCCC3)ccnc2c1,?,?,.,.,-17.0%
Cc1ccc(-n2c(SCC(=O)N3CCCc4ccccc43)nnc2-c2cccnc2)c(C)c1,?,?,-7.0%,i,-19.3%
CCCCOc1ccc(CN2CCN(CCO)CC2)cc1,6.2,-15.2%,.,.,41.7%
O=C(CCn1nc(-c2ccc(Cl)cc2)c2ccccc2c1=O)Nc1cccnc1,-65.5*,?,-18.3%,?,-14.8%
CC1CCCN(C(=O)Cn2ncc3c([nH]c4ccccc43)c2=O)C1 (stereo unspecified),8.5,.,-9.9%,-8.6%,-1.8%
CCCN1CNc2c(c(=O)[nH]c(=S)n2CCc2ccccc2Cl)C1,.,.,-12.6%,i,.
NC1=NC[C@@H](CC2CCCCC2)N1CCc1cc(C(F)(F)F)cc(C(F)(F)F)c1,.,?,10µM*,?,35.5µM*
Cc1ccc(S(=O)(=O)c2nc(-c3cccs3)oc2SC(C)C)cc1,-7.2,.,-10.2%,-1.5%,-13.3%
O=C(NC1CC2CCCC(C1)N2C(=O)Nc1ccc(Cl)c(C(F)(F)F)c1)C1CC1 (stereo unspecified),-6.0,-22.9%,.,.,?
Cc1cc(C(=O)CSc2nncs2)c(C)n1-c1c(C)n(C)n(-c2ccccc2)c1=O,-21.4,6.4%,-9.4%,-13.8%,.
O=C(c1ccc2c(c1)N(Cc1cccc(Cl)c1)C(=O)c1ccccc1S2(=O)=O)N1CCC(Cc2ccccc2)CC1,?,.,-14.0%,-5.6%,-7.5%
CN(C)CCNC(=O)COc1ccc(C23CC4CC(CC(C4)C2)C3)cc1,-67.7*,11.2µM*,?,-9.3%,-28.3%
Cc1ccc(C)c(N2CCN(C(=O)CN3C(=O)COc4ccc(S(=O)(=O)N5CCOCC5)cc43)CC2)c1,-2.8,.,7.6%,-6.7%,-24.8%
O=C(N/N=C/c1ccccc1)c1ccc2c(c1)OCO2,?,-6.9%,.,.,-10.6%
CCOC(=O)c1nc(NCc2ccc(Cl)cc2)c2c(C)noc2n1,13.3,.,-7.3%,-1.6%,-11.7%
Cc1ccc(S(=O)(=O)NCCN2CCOCC2)s1,-67.0*,-4.7%,.,.,9.5%
